Measured values reported in ChEMBL document CHEMBL3433997, “St. Jude Leishmania screening dataset” (2016).

Tests used:
Format in all cases: functional
[1] = molecular target: Solute carrier family 2, facilitated glucose transporter member 1 (Homo sapiens) (UniProt P11166); assay: ST_JUDE_LEISH: Cytotoxicity at 2uM final concentration against transgenic Leishmania Mexicana promastigotes LmGLUT1 that are glucose transport deficient and complemented with the human glucose transporter GLUT1. Activity is measured by DNA content using SYBR green in vitro
Sequence of Solute carrier family 2, facilitated glucose transporter member 1 (Homo sapiens) (P11166 whole entry): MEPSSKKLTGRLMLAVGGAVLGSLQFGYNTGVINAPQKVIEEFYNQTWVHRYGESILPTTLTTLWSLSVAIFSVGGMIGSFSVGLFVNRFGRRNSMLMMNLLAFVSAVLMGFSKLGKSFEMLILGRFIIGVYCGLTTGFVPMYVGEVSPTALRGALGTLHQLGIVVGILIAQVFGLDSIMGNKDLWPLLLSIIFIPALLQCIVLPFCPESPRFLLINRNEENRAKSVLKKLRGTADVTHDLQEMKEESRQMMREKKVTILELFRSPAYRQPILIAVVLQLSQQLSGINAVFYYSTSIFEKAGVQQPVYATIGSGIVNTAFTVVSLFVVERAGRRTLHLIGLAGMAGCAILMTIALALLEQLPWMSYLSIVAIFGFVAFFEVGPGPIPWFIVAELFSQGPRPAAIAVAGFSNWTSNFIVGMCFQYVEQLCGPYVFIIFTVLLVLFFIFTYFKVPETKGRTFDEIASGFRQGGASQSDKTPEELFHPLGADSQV

[2] = molecular target: Hexose transporter 1 (Plasmodium falciparum) (UniProt O97467); assay: ST_JUDE_LEISH: Cytotoxicity at 2uM final concentration against transgenic Leishmania Mexicana promastigotes LmPfHT that are glucose transport deficient and complemented with the Plasmodium falciparum hexose transporter. Activity is measured by DNA content using SYBR green in vitro
[3] = molecular target: Glucose transporter (Leishmania mexicana) (UniProt O61059); assay: ST_JUDE_LEISH: Cytotoxicity at 2uM final concentration against transgenic Leishmania Mexicana promastigotes LmGT2 that are glucose transport deficient and complemented with the L. Mexicana glucose transporter 2. Activity is measured by DNA content using SYBR green in vitro

| Compound | inhibition [1] [%] | inhibition [2] [%] | inhibition [3] [%] |
| --- | --- | --- | --- |
| CC(C)(C)SC1SC(SC(C)(C)C)C(OC(=O)c2ccccc2)C(OC(=O)c2ccccc2)C1OC(=O)c1ccccc1 (stereo unspecified) | -0.52 | -0.69 | -0.49 |
| CC(=O)Nc1ccc2[nH]cc(C3CCN(CC4CCC(NC(=O)/C=C/c5ccc(Cl)c(Cl)c5)CC4)CC3)c2n1 (stereo unspecified) | -0.73 | 0.9 | -2.32 |
| Cc1ccc(CN2CCCN(Cc3cccc(NC(=O)c4ccc(-c5ccccc5)cc4)c3)CC2)cc1C | 3.45 | 2.98 | 2.82 |
| Nc1c2c(nc3ccc(NC(=O)CCCCCc4ccccc4)cc13)CCCC2 | 7.95 | 9.26 | 10 |
| COc1cccc(NC(=O)Nc2cc(-c3ccc4[nH]ncc4c3)cc3c2CNC3=O)c1 | 2.19 | 2.02 | 1.68 |
| CNC(=O)Cc1ccc(C(=O)Nc2cccc(-c3csc(-c4nc5ccccc5[nH]4)c3)c2)cc1 | -2.64 | -0.06 | 1.68 |
| Cc1ccc(NC(=O)N2CCN(CCCCCNC(=O)/C=C/c3ccc(Cl)c(Cl)c3)CC2)cc1C | 8.95 | 7.71 | 6.33 |
| CCN1CCC(N(Cc2ccc(-c3ccc(C(F)(F)F)cc3)cc2)C(=O)CCCCn2c(CCc3cccc(F)c3F)nc(=O)c3ccccc32)CC1 | 1.08 | -1.15 | -0.6 |
| Cc1cccc2nc(-c3ccc(-c4ccc(CNCc5ccccc5)cc4)cc3)[nH]c12 | 3.54 | 3.32 | 4.35 |
| CCCCCCn1c(Sc2ccc(C#N)c([N+](=O)[O-])c2)nnc1-c1ccccc1 | 8.64 | 11.1 | 6.76 |
| CN1CCC(c2ccc(NC(=O)c3ccc(-c4cccc(C(F)(F)F)c4)o3)cc2)CC1 | 2.13 | 1.69 | 1.19 |
| CC[C@H]1CN(C/C=C/c2ccc(OC)cc2)CC[C@H]1CCCc1ccnc2ccc(O)cc12 | 2.15 | 2 | 1.51 |
| COc1ccc2cc(-c3nc(-c4c(Cl)cccc4Cl)[nH]c3-c3ccnc(NCCCN4CCN(C)CC4)c3)ccc2c1 | -1.11 | -1.01 | -5.14 |
| Fc1ccc2[nH]c(-c3cccc(-c4ccc(CNCCc5ccncc5)cc4)c3)nc2c1 | 13.9 | 12.6 | 11.4 |
| CCCN1CCN(CCCCNc2c3ccccc3nc3ccccc23)CC1 | 51.5 | 73.8 | 27.7 |
| N=c1cc(C=Cc2ccc(O)cc2)[nH]c2ccccc12 | 2.26 | 4.1 | 3.12 |
| COc1ccc2nccc([C@@H](O)CN3CCC(NCc4cc5ccccc5o4)CC3)c2c1 | 10.1 | 15.3 | 5.59 |
| CCN(CC)C(=O)C(=O)c1c[nH]c2ccc(Cl)cc12 | 3.24 | 0.07 | 0.85 |
| COc1ccc(Cl)cc1N1CCN(CCCNC(=O)c2ccc(-c3nc4cnccc4[nH]3)c(Br)c2)CC1 | 0.19 | -0.19 | -0.85 |
| Cc1[nH]c2c(NCc3ccc(F)cc3)nccc2c1C | 4.48 | 4.33 | 2.57 |
| CCN(CC)CCN(Cc1ccc(-c2ccc(C(F)(F)F)cc2)cc1)C(=O)Cn1c(CCc2cc(F)c(F)cc2F)nc(=O)c2ccccc21 | 13.6 | 12.3 | 12.8 |
| CC(C)CCNc1nc(NCCCc2ccccc2)c2cc(O)ccc2n1 | 24.8 | 18.8 | 8.25 |
| COc1ccc(C(=O)Nc2ccc(Nc3nc(C)cc(N(C)C)n3)cc2)c(OC)c1 | 5.81 | 6.65 | 5.62 |
| COc1cc(OC)nc(-c2cccc(NC(=O)c3ccc4c(=O)n(CCN5CCCCC5)cnc4c3)c2)n1 | 11.9 | 9.45 | 7.35 |

| Compound | inhibition [1] [%] | inhibition [2] [%] | inhibition [3] [%] |
| --- | --- | --- | --- |
| COCCCNC(=O)c1ccc(O)c(-c2cc(Cl)cc(Cl)c2)c1 | 0.32 | -2.5 | 1.9 |
| Oc1ccc(-c2cncc(NCc3ccc(F)c(F)c3)c2)cc1 | 7.16 | 7.41 | 7.98 |
| CN(C)CCCN1C(=O)c2[nH]nc(-c3ccc(Cl)cc3O)c2C1c1ccc(Cl)cc1 (stereo unspecified) | 0.82 | 0.66 | 1.69 |
| O=C(/C=C/c1ccc(-c2nc3cc(F)c(F)cc3[nH]2)cc1)NCc1ccc(Cl)c(Cl)c1 | 4.53 | 4.32 | 1.96 |
| CCOc1ccc(-c2nonc2NC(=O)c2ccc(OC(C)C)cc2)cc1OCC | 2.72 | 1.95 | 3.68 |
| Cc1[nH]c(C)c(-c2ccc(-c3ccc(OC(F)(F)F)cc3)cc2)c(=O)c1Br | 2.4 | 4.25 | 3.37 |
| CN1CCc2cc(NS(=O)(=O)c3ccc(-c4ccc(Cl)cc4)cc3)c(OCCCN3CCCCC3)cc2CC1 | 1.09 | -0.92 | 0.92 |
| Cc1cc(Nc2nc(Nc3cccc(Cl)c3)nc3ccccc23)n[nH]1 | 10.5 | 17.2 | 9.22 |
| O=C(N[C@@H](CC1CCCCC1)C(=O)NC1CCCCCC1)c1ccc(O)c(-c2ccc(Cl)c(Cl)c2)c1 | -0.25 | 1.39 | 0.88 |
| COc1cccc(-c2cc(C(F)(F)F)n3ncc(C(=O)Nc4cc(C)ccc4O)c3n2)c1 | 2.75 | 3.89 | 3.36 |
| FC(F)(F)c1ccc2[nH]c(-c3ccc(-c4cccc(CNCc5ccccc5)c4)cc3)nc2c1 | 7.1 | 4.87 | 7.33 |
| Cc1ccccc1C1CCN(C2CCC(NC(=O)c3csc(-c4cccc(Cl)c4)n3)CC2)CC1 (stereo unspecified) | 9.21 | 12 | 8.46 |
| Nc1nccc(-c2ccc3c(-c4cccc(F)c4)cnc(N)c3c2)n1 | -0.44 | 3.51 | -0.84 |
| CCOc1ccc2[nH]c(C)cc(=NN=Cc3cccc(F)c3)c2c1 | -0.81 | -2.04 | 0.95 |
| COC(=O)c1cc(C(=O)CN(Cc2ccccc2)C(C)C)ccc1O | 4.78 | 5.9 | 4.16 |
| CCCCCN1CCCC(CNS(=O)(=O)c2cccc(C(=O)Nc3ccc(C(F)(F)F)cc3)c2)C1 (stereo unspecified) | 0.67 | -0.91 | -0.09 |
| CC(=O)Nc1ccc(COc2ccc(Nc3ccnc4cc(-c5ccccn5)ccc34)cc2)cc1 | 3.41 | 1.28 | 1.17 |
| CSc1nc2nc(C)c(Cc3cccc(C(F)(F)F)c3)c(C)n2n1 | 0.17 | 0 | -1.61 |
| CC(=O)c1cc(N2CCOCC2)ccc1N | 2.03 | 1.08 | 2.38 |
| CCCCNc1cc(NCCCC)c2c(n1)[nH]c1ccccc12 | 18.4 | 16.6 | 4.43 |
| CCOc1cc(Cc2cnc(N)nc2N)cc(Br)c1OC | 0.49 | 2.73 | 2.29 |
| Fc1ccc2[nH]c(-c3cccc(-c4ccc(CNCc5cnn(-c6ccccc6)n5)cc4)c3)nc2c1 | 0.4 | 1.9 | 0.03 |
| Cc1ccc2sc(N(CCCn3ccnc3)C(=O)c3ccco3)nc2c1C | 0.64 | 2.76 | 2.79 |
| CCOc1ccc(-c2n[nH]c(C(F)(F)F)c2-c2ccccc2OC)c(O)c1 | 2.44 | 1.89 | 1.29 |

| Compound | inhibition [1] [%] | inhibition [2] [%] | inhibition [3] [%] |
| --- | --- | --- | --- |
| COc1ccc(-c2ccccc2OCCCNc2nc(NCCc3ccc(O)cc3)nc(N3CCNCC3)n2)cc1 | 1.12 | 3.49 | 2.75 |
| CN1CCN(CC(O)CNC(=O)Nc2ccc(Br)cc2)CC1 (stereo unspecified) | 3.01 | 3.45 | -0.7 |
| c1ccc2c(CNCCCCCCNCc3c(OCC4CC4)ccc4ccccc34)c(OCC3CC3)ccc2c1 | 51.5 | 69.8 | 37.4 |
| O=C(Nc1ccc(Cn2ncc(N3CCCNCC3)c(Cl)c2=O)cc1)Nc1cc(C(F)(F)F)cc(C(F)(F)F)c1 | 2.99 | 1 | 1.99 |
| Cc1noc(-c2ccc3c(c2)CCN(CCC2CCC(NC(=O)c4cc5ccccc5[nH]4)CC2)CC3)n1 (stereo unspecified) | 2.93 | 2.28 | 1.98 |
| COc1cc2c(cc1OC)CC(NCc1ccc(-c3ccc4nc[nH]c4c3)cc1)C2 | 5.26 | 5.44 | 4.38 |
| CN(C)Cc1ccc(-c2ccc3ccnc(N)c3c2)cc1 | 3.2 | 4.43 | 1.95 |
| O=S(=O)(NCCN1CCCC1)c1cccc(-c2cccc(CNCCc3cccs3)c2)c1 | 11.7 | 12 | 8.7 |
| O=C(NCc1ccccc1)C1Cc2c([nH]c3ccc(Br)cc23)C2(CCN(Cc3ccccc3)CC2)N1 (stereo unspecified) | 2.61 | 3.23 | 1.63 |
| Oc1ccc(CCNc2nc(NCc3cccc(-c4cc(C(F)(F)F)ccc4Cl)c3)nc(N3CCNCC3)n2)cc1 | 2.86 | 1.88 | 2.82 |
| Cc1cc2c(NC(=O)NC3CCN(CCc4cccc(Cl)c4)CC3)cccc2cn1 | -1.26 | 1.1 | -3.28 |
| CC(C)c1cn2c3c(cc(C(=O)N[C@@H](Cc4ccccc4)[C@H](O)CNC4CCOCC4)cc13)N(C)S(=O)(=O)CC2 | 3.12 | 2.83 | 3.22 |
| CCCCCCCN1CC[C@@H](CCCc2ccnc3ccc(OCCN4CCOCC4)cc23)[C@@H](CC)C1 | 10.6 | 7.56 | 9.34 |
| CC(=O)c1ccc(N2C(=O)C3C(Cc4ccc(OC(C)(C)C)cc4)NC4(C(=O)N(Cc5ccc(C(C)(C)C)cc5)c5ccccc54)C3C2=O)cc1 (stereo unspecified) | 7.13 | 4.25 | 2.13 |
| CCCCCCCCc1c(C)nc(C)c(Br)c1O | 0.75 | -0.72 | -0.12 |
| COc1ccc(C=NNc2cc(C)nc3ccc(OC)cc23)c(OC)c1 | 8 | 7.55 | 2.56 |
| CC(C)(CNC(=O)[C@H]1CCCN1)c1nc(-c2ccc(Cl)c(O)c2)c(-c2ccncc2)[nH]1 | 8.17 | 8.03 | 8.28 |
| Cc1cc(=NN=Cc2ccccc2Cl)c2cc(F)ccc2[nH]1 | 3.99 | 2.95 | 2.23 |
| CN1CCC(NCc2cccc(-c3ccc(S(=O)(=O)NCCN4CCCC4)c(F)c3)c2)CC1 | -1.49 | -0.62 | -0.34 |
| CN(C)Cc1ccc(-c2cccc(NC(=O)c3ccc(Cl)cc3)c2)cc1 | -2.32 | -0.06 | 0.23 |
| N=C(N)Nc1ccc(CCc2ccc(NC(=N)N)cc2)cc1 | 4.14 | 4.16 | 2.91 |
| CC(C)(C)c1ccccc1OC(=O)c1ccccc1 | -1.66 | -1.47 | -0.79 |
| Cn1cncc1C(=O)Nc1cccc(-c2ccc(-c3nc4cc(F)ccc4[nH]3)cc2)c1 | 0 | -0.68 | 3.3 |
| Cc1cccc2nc(-c3cccc(-c4cccc(C(=O)NCc5nccn5C)c4)c3)[nH]c12 | 11.5 | 10.8 | 10.2 |
